The full list was thinned out, with the strongest signals kept by preference.
Key:
Test in all cases: glycan array binding signal (z-score within array); higher = stronger binding
Conditions in all cases: glycan notation: IUPAC condensed, linker removed
[1] = target: GalNAc(b1-3)Gal(a1-4)Gal(b1-4)GlcNAc
Procedure, shortened: (§1)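 From the Consortium for Functional Glycomics database, 3228 arrays were curated, keeping only those whose protein sequence was available. Binding is given as a within-array Z-score averaged across arrays sharing a protein sequence and across linkers. Negative Z-scores can be read as non-binding.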

[2] = target: GalNAc(b1-4)Gal(b1-4)Glc
Procedure, shortened: as §1

[3] = target: GalNAc6S(b1-4)GlcNAc
Procedure, shortened: as §1

[4] = target: GlcNAc(a1-3)Gal(b1-4)GlcNAc
Procedure, shortened: as §1

[5] = target: GlcNAc(b1-2)Gal(b1-3)GalNAc
Procedure, shortened: as §1

[6] = target: GlcNAc(b1-3)Gal(b1-4)GlcNAc(b1-3)Gal(b1-4)GlcNAc(b1-3)Gal(b1-4)GlcNAc(b1-3)Gal(b1-4)GlcNAc(b1-2)Man(a1-3)[GlcNAc(b1-3)Gal(b1-4)GlcNAc(b1-3)Gal(b1-4)GlcNAc(b1-3)Gal(b1-4)GlcNAc(b1-3)Gal(b1-4)GlcNAc(b1-2)Man(a1-6)]Man(b1-4)GlcNAc(b1-4)GlcNAc
Procedure, shortened: as §1

[7] = target: GlcNAc(b1-3)Gal(b1-4)GlcNAc(b1-3)Gal(b1-4)GlcNAc(b1-3)GalNAc
Procedure, shortened: as §1

[8] = target: GlcNAc(b1-4)Gal(b1-4)GlcNAc
Procedure, shortened: as §1

[9] = target: GlcNAc(b1-4)GlcNAc(b1-4)GlcNAc(b1-4)GlcNAc(b1-4)GlcNAc
Procedure, shortened: as §1

[10] = target: Man(a1-3)[Man(a1-6)]Man(a1-6)[Man(a1-3)]Man(b1-4)GlcNAc(b1-4)GlcNAc
Procedure, shortened: as §1

[11] = target: Neu5Ac(a2-3)Gal(b1-3)GalNAc
Procedure, shortened: as §1

[12] = target: Neu5Ac(a2-3)Gal(b1-3)GlcNAc(b1-2)Man(a1-3)[GlcNAc(b1-4)][Neu5Ac(a2-3)Gal(b1-3)GlcNAc(b1-2)Man(a1-6)]Man(b1-4)GlcNAc(b1-4)GlcNAc
Procedure, shortened: as §1

[13] = target: Neu5Ac(a2-3)Gal(b1-3)[Fuc(a1-4)]GlcNAc(b1-3)Gal(b1-3)[Fuc(a1-4)]GlcNAc
Procedure, shortened: as §1

[14] = target: Neu5Ac(a2-3)Gal(b1-4)GlcNAc(b1-2)Man
Procedure, shortened: as §1

[15] = target: Neu5Ac(a2-3)Gal(b1-4)GlcNAc(b1-3)Gal(b1-4)GlcNAc(b1-3)Gal(b1-4)GlcNAc(b1-2)Man(a1-3)[Neu5Ac(a2-3)Gal(b1-4)GlcNAc(b1-3)Gal(b1-4)GlcNAc(b1-3)Gal(b1-4)GlcNAc(b1-2)Man(a1-6)]GalNAc
Procedure, shortened: as §1

[16] = target: Neu5Ac(a2-3)Gal(b1-4)GlcNAc(b1-6)GalNAc
Procedure, shortened: as §1

[17] = target: Neu5Ac(a2-3)Gal(b1-4)GlcNAc6S
Procedure, shortened: as §1

[18] = target: Neu5Ac(a2-3)Gal(b1-4)[Fuc(a1-3)]GlcNAc(b1-6)[Gal(b1-3)]GalNAc
Procedure, shortened: as §1

[19] = target: Neu5Ac(a2-3)Gal(b1-4)[Fuc(a1-3)]GlcNAc(b1-6)[Neu5Ac(a2-3)Gal(b1-3)]GalNAc
Procedure, shortened: as §1

[20] = target: Neu5Ac(a2-3)[GalNAc(b1-4)]Gal(b1-4)GlcNAc(b1-3)GalNAc
Procedure, shortened: as §1

[21] = target: Neu5Ac(a2-6)Gal(b1-4)GlcNAc(b1-2)Man(a1-3)[GlcNAc(b1-4)][Neu5Ac(a2-6)Gal(b1-4)GlcNAc(b1-2)Man(a1-6)]Man(b1-4)GlcNAc(b1-4)GlcNAc
Procedure, shortened: as §1

[22] = target: Neu5Ac(a2-6)Gal(b1-4)GlcNAc(b1-3)Gal(b1-4)GlcNAc(b1-2)Man(a1-3)[Neu5Ac(a2-6)Gal(b1-4)GlcNAc(b1-3)Gal(b1-4)GlcNAc(b1-2)Man(a1-6)]GalNAc
Procedure, shortened: as §1

[23] = target: Neu5Ac(a2-6)Gal(b1-4)GlcNAc(b1-3)Gal(b1-4)GlcNAc(b1-3)GalNAc
Procedure, shortened: as §1

[24] = target: Neu5Ac(a2-6)GalNAc(b1-4)GlcNAc
Procedure, shortened: as §1

[25] = target: Neu5Ac(a2-8)Neu5Gc(a2-3)Gal(b1-4)GlcNAc
Procedure, shortened: as §1

B1: PV12658A-bvu-496-32-496 (Bacteroides vulgatus) (protein)
chain: DLDGAITTPAAVELALNGIYYSLPGNGFNVIFPTVSGSFKAGTMWRQEIVSAGNAVYYSERMLPTLSFSDATEWDADYAVIKNANFLETACNRMSDGEFSGNRRAEVLGEIAYLRALAYFNILVRYCEFWDMNSEYGVVMRNEAPSVSNALKARSSVADSYQYILDQLEIAIEKAPDWKKLSQASKEAAKALKARVLLYAGKYTEAVAAVNDAIDTNSPLPEANYGDVFDKFSTTKEILFARVFDQKDATNTSTRQQCYGNSPTKKQGYWGPTNEYVELVGDDPRADAIFSKVDSLMDSRSSAVAYNLKSVKKLLNDANDMPVIFSRVSELYLIKAEALYRSGASISEAYAPIRKLRERAGAEIILPANNEELETAIFNEWMLELSFENWHEWFAMIRFAGYTEKPDFTRLLALNKTLREALEKEYEKSEAQGDNYYQRIIDRRIDAIPSSEISSNLECKQNPGY
- glycan array binding signal (z-score) [1]: -0.363
- glycan array binding signal (z-score) [2]: -0.027
- glycan array binding signal (z-score) [3]: -0.216
- glycan array binding signal (z-score) [4]: -0.069
- glycan array binding signal (z-score) [5]: -0.342
- glycan array binding signal (z-score) [6]: 0.265
- glycan array binding signal (z-score) [7]: 0.161
- glycan array binding signal (z-score) [8]: -0.358
- glycan array binding signal (z-score) [9]: -0.447
- glycan array binding signal (z-score) [10]: 0.012
- glycan array binding signal (z-score) [11]: -0.233
- glycan array binding signal (z-score) [12]: -0.433
- glycan array binding signal (z-score) [13]: -0.275
- glycan array binding signal (z-score) [14]: -0.265
- glycan array binding signal (z-score) [15]: 7.6
- glycan array binding signal (z-score) [16]: -0.479
- glycan array binding signal (z-score) [17]: -0.525
- glycan array binding signal (z-score) [18]: 4.21
- glycan array binding signal (z-score) [19]: -0.336
- glycan array binding signal (z-score) [20]: -0.198
- glycan array binding signal (z-score) [21]: -0.152
- glycan array binding signal (z-score) [22]: 10.6
- glycan array binding signal (z-score) [23]: -0.476
- glycan array binding signal (z-score) [24]: -0.163
- glycan array binding signal (z-score) [25]: 5.59

From the supplement of paper PMC8728848
